Values joined by “and” are separate entries in the source; they are usually repeats but may differ in a detail not shown here. Identical values can stand only once. The panel holds about 83,000 compounds, 20% with a hit somewhere; the sample as a whole holds those more often.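 Interpretation: 100, growth as untreated; towards 0, rising growth inhibition; 0, no net growth; 0 to -100, cell death. Compounds scoring below 10 were considered active.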 Active and inactive are the calls of the source.
Test system: MDA-MB-468 breast
Assay: NCI-60 one-dose screen, 48 h (100 = growth as untreated, 0 = no growth, -100 = all killed)
Settings: 10 µM unless noted

Compound	growth
CCCCCCOc1ccc(C2(Cl)c3ccccc3N(C)c3ccccc32)cc1	50.3% (inactive)
O=C(OCc1ccccc1)n1nnc2ccccc21	107% (inactive)
COc1cc(OC)c(C(=O)/C=C/c2cc3c(cc2OCc2ccccc2)OC(C)(C)CC3)cc1CC=C(C)C	26.2% (inactive)
O=C1Nc2ccccc2/C1=C/c1cn(C[C@@H](O)Cn2c3ccccc3c(=O)c3ccccc32)c2ccccc12	79.6% (inactive)
Cc1ccc(-c2nn(-c3ccccc3)cc2/C=C/C(=O)c2ccc(NC(=O)CCCCCCC(=O)NO)cc2)cc1	70.9% (inactive)
CN1CCN(c2ccc(C(=O)/C=C/c3cc(F)cc(C(F)(F)F)c3)cc2)CC1	31.5% (inactive)
COc1cccc(CNc2c3ccccc3nc3ccccc23)c1	13.6% (inactive)
COc1ccc(CN2CCc3c(Sc4ccccc4)nc(N)nc3C2=O)c(OC)c1	48.2% (inactive)
CCc1cc2c(cc1Cl)nc1c(=O)[nH]c(=O)nc-1n2CCOCC(C)C	43.8% (inactive)
O=S(=O)(c1cc(Cl)ccc1O)c1cc(Cl)ccc1O	63.1% (inactive)
CCC[S@](=O)c1ccc2nc(NC(=O)OC)[nH]c2c1	94.1% (inactive)
C#Cc1cccc(NC(=O)c2ccccc2NC(=O)CCl)c1	76.1% [8.25 µM] (inactive)
Clc1ccc(-c2noc(/C=C\c3ccccc3)n2)cc1	97.7% (inactive)
CCNc1nnnn1CC	101% (inactive)
O=C(/C=C/c1ccc(F)cc1)c1ccc(NC(=O)N2CCN(c3cc4c(cc3F)c(=O)c(C(=O)O)cn4C3CC3)CC2)cc1	68.3% (inactive)
CCCCCCCCCCCCCCCCCCOc1ccccc1CC(=O)OCC[N+]1(C)CCCCC1	-10.3% (active)
Clc1cc(Br)ccc1-c1ccc(CNCC2CCNCC2)o1	21.2% (inactive)
COc1cc(-c2nn(-c3cccc(NC(=O)Nc4ccc(Cl)c(C(F)(F)F)c4)c3)cc2-c2ccncc2)ccc1Cl	-7.22% (active)
Cc1c(C2=CCCCC2)c2ccccn2c1C(=O)c1cccc(S(=O)(=O)N2CCOCC2)c1	51.5% (inactive)
O=C1/C(=C\c2ccccn2)c2ccccc2N1c1c(Cl)cccc1Cl	-17.2% (active)

Compound	growth
Cc1ccccc1NC(=O)c1sc2nc3c(cc2c1N)CCCC3	11.8% (inactive)
C#C[C@]1(O)CC[C@H]2[C@@H]3CC=C4c5nc(Nc6ccccn6)sc5CC[C@]4(C)[C@H]3CC[C@@]21C	14.2% (inactive)
Cc1cc(=O)oc2cc(Oc3nc(-c4ccc(Cl)cc4)cn4c(-c5ccc(Cl)cc5)cnc34)ccc12	84.8% (inactive)
Nc1nc2ccccc2c2c(=O)c3ccc(Cl)cc3sc12	3.53% (active)
CN(C)CCC(=O)c1ccc(Cl)cc1	97.3% (inactive) and 97.2% (inactive)
COc1ccc(-c2cc(-c3cccnc3)nc3sc(C(=O)Nc4ccccc4)c(N)c23)cc1OC	80.8% (inactive)
O=CC(OC(=O)c1ccccc1)C(OC(=O)c1ccccc1)C(COC(c1ccccc1)(c1ccccc1)c1ccccc1)OC(=O)c1ccccc1 (stereo not given)	74.6% (inactive)
COC(=O)C1NC(=S)N(c2ccc(Cl)cc2)C1/C=C/c1ccccc1 (stereo not given)	108% (inactive)
O=C(Cn1cc(CN2C(=O)c3ccccc3S2(=O)=O)nn1)Nc1nc2ccccc2s1	130% (inactive)
CC(=O)c1cc(C(=O)N2c3ccccc3Sc3ccccc32)n2ccc3ccccc3c12	43.4% (inactive)
COc1cc2c(c(OC)c1OC)-c1ccc(NNC(N)=S)c(=O)cc1[C@@H](NC(C)=O)CC2	-14.2% (active)
COc1ccc(-n2ncc3c4nc(OC)c(S(=O)(=O)c5ccccc5)cc4ccc32)cc1	51.9% (inactive)
Clc1ccc2oc3c(OCCCn4ccnc4)c4ccccc4nc3c2c1	66.5% (inactive)
Clc1ccc(C2=NN=C3C(Cc4ccccc4)=Nc4ccccc4N3C2)cc1	84.7% (inactive)
c1ccc2oc(-c3cnc4nonc4n3)cc2c1	98.9% (inactive)
Nc1c(C(=O)Nc2ccccc2)sc2nc3c(cc12)CN(C(=O)OCc1ccccc1)CC3	63.8% (inactive)
C#CCOc1ccc(/C=N/Nc2nc(-c3cc(Cl)ccc3Cl)cs2)cc1	25.9% (inactive)
O=C1/C(=C/c2ccc(-c3ccc(Br)cc3)o2)SC(=S)N1CCc1ccc(O)cc1	90.2% (inactive)
S=c1[nH]nc2sc3ccccc3n12	122% (inactive)
COc1ccc2c(c1)OC(N(C(C)=O)C(C)=O)=C(C#N)C2c1ccc(F)cc1 (stereo not given)	-36.1% (active)

From PubChem BioAssay (NCI)
